{"source": "PubChem BioAssay (NCATS)", "note": "Results filed as inconclusive are left out. Where a call stands in place of a potency, no number is given. Calls of active or inactive are those of the source. Calls come from the whole dose curve; as a rule, active = well fitted cell-killing curve with a large enough effect; inconclusive = small, poorly fitted or top-dose-only effect; inactive = flat fitted curve, though single readings scatter. Potency is the fitted concentration of half-maximal effect.", "data": [{"assay": "Cell Viability - LYMP2-012 (AID 982);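 note: cellular ATP by luciferase luminescence where a drop means cytotoxicity; cells exposed to compound for one day before reading; nearly all actives have a fitted effect of over 55% in size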", "settings": "LYMP2-012 lymphoblastoid cell viability qHTS; series mostly up to 92.2 µM", "values": [{"smiles": "O=C(O)C(Br)Br", "Potency": "inactive"}, {"smiles": "Cc1ccc(OP(=O)(Oc2ccc(C)cc2)Oc2ccc(C)cc2)cc1", "Potency": "inactive"}, {"smiles": "Oc1c(Cl)c(Cl)cc(Cl)c1Cl", "Potency": "inactive"}, {"smiles": "Nc1ccc(Cc2ccc(N)c(Cl)c2)cc1Cl", "Potency": "inactive"}, {"smiles": "Brc1ccc(Oc2ccc(Br)cc2Br)c(Br)c1", "Potency": "inactive"}, {"smiles": "O=[N+]([O-])c1c(Cl)c(Cl)c(Cl)c(Cl)c1Cl", "Potency": "inactive"}, {"smiles": "CN1CSC(=S)N(C)C1", "Potency": "25.1 µM (active)"}, {"smiles": "ClCC(Cl)Cl", "Potency": "inactive"}, {"smiles": "CC(C)Br", "Potency": "inactive"}, {"smiles": "O=[N+]([O-])c1ccc(O)c([N+](=O)[O-])c1", "Potency": "inactive"}, {"smiles": "CC(C)[N+](=O)[O-]", "Potency": "inactive"}, {"smiles": "CCCC[N+](=O)[O-]", "Potency": "inactive"}, {"smiles": "Cc1cc(-c2cc(C)c(N)c(C)c2)cc(C)c1N", "Potency": "inactive"}, {"smiles": "Nc1cc(Cl)ccc1O", "Potency": "inactive"}, {"smiles": "CCN(N=O)C(N)=O", "Potency": "inactive"}, {"smiles": "N#CC(Cl)(Cl)Cl", "Potency": "inactive"}, {"smiles": "CCCCC(CC)COC(=O)c1ccc(C(=O)OCC(CC)CCCC)c(C(=O)OCC(CC)CCCC)c1", "note": "(stereo not given)", "Potency": "inactive"}, {"smiles": "O=C(O)C(Br)CBr", "note": "(stereo not given)", "Potency": "inactive"}, {"smiles": "Nc1c(Br)cc([N+](=O)[O-])cc1[N+](=O)[O-]", "Potency": "inactive"}, {"smiles": "O=[N+]([O-])c1ccccc1CCl", "Potency": "inactive"}, {"smiles": "Cc1cc(C)cc(OP(=O)(Oc2cc(C)cc(C)c2)Oc2cc(C)cc(C)c2)c1", "Potency": "inactive"}, {"smiles": "O=C(O)C(Cl)Br", "note": "(stereo not given)", "Potency": "inactive"}, {"smiles": "COP(=S)(OC)SCn1nnc2ccccc2c1=O", "Potency": "inactive"}, {"smiles": "Nc1ccc([N+](=O)[O-])cc1N", "Potency": "inactive"}, {"smiles": "O=C(O)c1cccc(Cl)c1", "Potency": "inactive"}, {"smiles": "Cc1cc(N=Nc2ccccc2C)ccc1N", "Potency": "inactive"}, {"smiles": "OCCCCO", "Potency": "inactive"}, {"smiles": "O=[N+]([O-])c1cc(Cl)c(Cl)c(Cl)c1", "Potency": "inactive"}, {"smiles": "CC(C)(COCC1CO1)COCC1CO1", "note": "(stereo not given)", "Potency": "inactive"}, {"smiles": "Cc1ccc2c(c1N)C(=O)c1ccccc1C2=O", "Potency": "inactive"}, {"smiles": "COc1ccccc1N", "Potency": "inactive"}, {"smiles": "CC(C)(C)OOC(=O)c1ccccc1", "Potency": "inactive"}, {"smiles": "c1ccc(N=NNc2ccccc2)cc1", "Potency": "inactive"}, {"smiles": "COC(C)(C)C", "Potency": "inactive"}, {"smiles": "C(CCOCC1CO1)COCC1CO1", "note": "(stereo not given)", "Potency": "inactive"}, {"smiles": "CN(C)c1ccc(N)cc1", "Potency": "50.1 µM (active)"}]}, {"assay": "Cell Viability - LYMP2-014 (AID 983);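 note: cells exposed to compound for 24 h at 37 °C; nearly all actives have a fitted effect of over 50% in size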", "settings": "LYMP2-014 lymphoblastoid cells, viability qHTS; series mostly up to 92.2 µM", "method_in_brief": "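Cells are plated at 2500/well and left 5 hr at 37 C. Compounds are added across a concentration range and incubated 24 hr at 37 C in complete medium. CellTiter-Glo is added, and luminescence is read after 30 min at room temperature.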", "values": [{"smiles": "O=C(O)C(Br)Br", "Potency": "inactive"}, {"smiles": "Cc1ccc(OP(=O)(Oc2ccc(C)cc2)Oc2ccc(C)cc2)cc1", "Potency": "inactive"}, {"smiles": "Oc1c(Cl)c(Cl)cc(Cl)c1Cl", "Potency": "inactive"}, {"smiles": "Nc1ccc(Cc2ccc(N)c(Cl)c2)cc1Cl", "Potency": "inactive"}, {"smiles": "Brc1ccc(Oc2ccc(Br)cc2Br)c(Br)c1", "Potency": "inactive"}, {"smiles": "O=[N+]([O-])c1c(Cl)c(Cl)c(Cl)c(Cl)c1Cl", "Potency": "inactive"}, {"smiles": "CN1CSC(=S)N(C)C1", "Potency": "15.8 µM (active)"}, {"smiles": "ClCC(Cl)Cl", "Potency": "inactive"}, {"smiles": "CC(C)Br", "Potency": "inactive"}, {"smiles": "O=[N+]([O-])c1ccc(O)c([N+](=O)[O-])c1", "Potency": "inactive"}, {"smiles": "CC(C)[N+](=O)[O-]", "Potency": "inactive"}, {"smiles": "CCCC[N+](=O)[O-]", "Potency": "inactive"}, {"smiles": "Cc1cc(-c2cc(C)c(N)c(C)c2)cc(C)c1N", "Potency": "inactive"}, {"smiles": "Nc1cc(Cl)ccc1O", "Potency": "inactive"}, {"smiles": "CCN(N=O)C(N)=O", "Potency": "inactive"}, {"smiles": "N#CC(Cl)(Cl)Cl", "Potency": "inactive"}, {"smiles": "CCCCC(CC)COC(=O)c1ccc(C(=O)OCC(CC)CCCC)c(C(=O)OCC(CC)CCCC)c1", "note": "(stereo not given)", "Potency": "inactive"}, {"smiles": "O=C(O)C(Br)CBr", "note": "(stereo not given)", "Potency": "inactive"}, {"smiles": "Nc1c(Br)cc([N+](=O)[O-])cc1[N+](=O)[O-]", "Potency": "inactive"}, {"smiles": "Cc1cc(C)cc(OP(=O)(Oc2cc(C)cc(C)c2)Oc2cc(C)cc(C)c2)c1", "Potency": "inactive"}, {"smiles": "O=C(O)C(Cl)Br", "note": "(stereo not given)", "Potency": "inactive"}, {"smiles": "COP(=S)(OC)SCn1nnc2ccccc2c1=O", "Potency": "inactive"}, {"smiles": "Nc1ccc([N+](=O)[O-])cc1N", "Potency": "inactive"}, {"smiles": "O=C(O)c1cccc(Cl)c1", "Potency": "inactive"}, {"smiles": "Cc1cc(N=Nc2ccccc2C)ccc1N", "Potency": "inactive"}, {"smiles": "OCCCCO", "Potency": "inactive"}, {"smiles": "O=[N+]([O-])c1cc(Cl)c(Cl)c(Cl)c1", "Potency": "inactive"}, {"smiles": "CC(C)(COCC1CO1)COCC1CO1", "note": "(stereo not given)", "Potency": "inactive"}, {"smiles": "Cc1ccc2c(c1N)C(=O)c1ccccc1C2=O", "Potency": "inactive"}, {"smiles": "COc1ccccc1N", "Potency": "inactive"}, {"smiles": "CC(C)(C)OOC(=O)c1ccccc1", "Potency": "inactive"}, {"smiles": "c1ccc(N=NNc2ccccc2)cc1", "Potency": "inactive"}, {"smiles": "COC(C)(C)C", "Potency": "inactive"}, {"smiles": "C(CCOCC1CO1)COCC1CO1", "note": "(stereo not given)", "Potency": "inactive"}]}]}
